The results in this text go back to ChEMBL document CHEMBL3988442, “University of Dundee, Small-Polar-MMV Screening Library” (2021).

Test [1] deals with T1, Aspartate--tRNA(Asp/Asn) ligase (Mycobacterium tuberculosis (strain ATCC 25618 / H37Rv)) (UniProt P9WFW3).
T1 sequence (whole entry): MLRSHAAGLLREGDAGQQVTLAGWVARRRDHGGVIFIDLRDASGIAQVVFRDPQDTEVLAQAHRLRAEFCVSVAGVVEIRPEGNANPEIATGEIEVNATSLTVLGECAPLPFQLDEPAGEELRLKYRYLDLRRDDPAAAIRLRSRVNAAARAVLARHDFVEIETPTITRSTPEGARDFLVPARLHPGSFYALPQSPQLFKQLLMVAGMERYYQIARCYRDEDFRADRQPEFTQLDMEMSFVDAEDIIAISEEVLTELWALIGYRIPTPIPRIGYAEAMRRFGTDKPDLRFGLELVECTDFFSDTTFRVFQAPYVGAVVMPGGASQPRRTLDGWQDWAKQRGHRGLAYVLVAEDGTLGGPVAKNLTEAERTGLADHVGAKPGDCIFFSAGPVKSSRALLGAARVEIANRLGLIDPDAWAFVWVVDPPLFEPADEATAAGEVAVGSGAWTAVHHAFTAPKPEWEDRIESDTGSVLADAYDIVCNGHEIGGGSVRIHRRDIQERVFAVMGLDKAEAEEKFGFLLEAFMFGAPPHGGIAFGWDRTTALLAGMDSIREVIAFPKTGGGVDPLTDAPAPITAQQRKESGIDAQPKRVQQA
Briefly: Assay for Asp RNA synthetase-1 from Mycobacterium tuberculosis. The conditions noted are these: 30 µM. Set-up: scale not given: direction of the effect not stated beside the values. It counts as functional.

The target of test [2] is Shiga toxin 2 (Escherichia coli O157:H7) (UniProt P09385+P09386). Briefly: E. coli 0.157:H7 Shiga Toxin SOP - stx2 screening assay. Also noted: scale not given: direction of the effect not stated beside the values. In kind it is functional. The conditions noted are these: 30 µM.

In the case of `CN(Cc1ccc(F)cc1)C(=O)NCC1(N2CCOCC2)CCSC1` (stereo unspecified), the Percent Effect in test [1] is -1.08%; in test [2], -43.8%.
`CC(C)c1nnc2n1CCN(C(=O)CN1CCc3sccc3C1)C2`: the results for the Percent Effect in test [1] and in test [2] were -0.1% and -16.2%, respectively.
Take `COCCc1noc(CN2CCCCC2Cn2nc(C)cc2C)n1` (stereo unspecified): the Percent Effect in test [1] is -0.417%; in test [2] it was 1.32%.
`CCc1ccc(C(=O)N2CCCC(n3cncn3)C2)o1` (stereo unspecified): the Percent Effect is 1.95% in test [1] and -18.7% in test [2].
As for `CN(C)c1cc(C(=O)NCCc2nnc(-c3ccco3)[nH]2)ccn1`, the Percent Effect in test [1] was -1.56%; in test [2], -46.4%.
Turning to `Cc1cccc(CN2CCc3nnc(CO)n3CC2)n1`, the Percent Effect is 0.728% in test [1] and -10.4% in test [2].
On the same counts, the results for `COc1ccc(C[C@H]2CN(C(=O)c3ccncc3)CC[C@@H]2OC)cc1` are 1.64% and -22.2%.
With `O=C(Cc1ccccn1)N1CCN(CC2CC2)c2ncccc2C1`, the Percent Effect in test [1] was 5.6%; in test [2] it was -12.7%.
On to `CCn1c(CN2CCCC2)nnc1C1CCN(Cc2ccc(C)o2)CC1`, for which the Percent Effect is -0.695% in test [1] and 1.78% in test [2].
Turning to `CCS(=O)(=O)c1ccccc1N1CCC(NC(C)=O)CC1`, the Percent Effect in test [1] was -0.991%; in test [2], 11.9%.
In the same order, the values of `CC(C)(C)c1nnc(CN2CCOC(Cn3cncn3)C2)o1` (stereo unspecified) are 0.0111% and 8.96%.
With `O=C(CN1CC(n2cccn2)C1)NCCc1c[nH]c2ccccc12`, the Percent Effect in test [1] is -0.903%; in test [2] it was -2.74%.
In the same order, the values of `Cn1ccnc1CN1CCN(Cc2ccccc2C#N)CC1` are 1.91% and 7.78%.
Regarding `COc1cccc(N2CCN(CCC(=O)NC3CCCC3)CC2)c1`, the figures for the Percent Effect in test [1] and in test [2] were 1.95% and -41.4%, respectively.
Consider `CN1CCN(C(=O)c2cccc(OCc3cscn3)c2)CC1`, for which the Percent Effect in test [1] was 0.522%; in test [2], -26.5%.
On the same counts, the results for `CC(C)(C)c1n[nH]c(C2CN(C(=O)c3csnn3)CCO2)n1` (stereo unspecified) are -2.01% and 5.88%.
For `Cc1noc(C)c1C(=O)NCC(O)c1ccc(F)cc1F` (stereo unspecified), the Percent Effect in test [1] was -2.01%; in test [2] it was 20.4%.
`c1ccc(-c2nc(CN3CCCC(Cn4cncn4)C3)no2)cc1` (stereo unspecified): the Percent Effect is -9.3% in test [1] and 7.88% in test [2].
